Assay in all cases: HT-SELEX; 20 mM HEPES pH 7, 140 mM KCl, 5 mM NaCl, 1 mM K2HPO4, 2 mM MgSO4, 100 uM EGTA, ZnSO4, 0.1% Tween20; room temperature, 1 h; high values mean tight binding
What all share (details): protein: ivt; tags: eGFP (N-terminal); dsDNA, one strand shown

Assay [1] concerns the target ZNF721 full-length (Homo sapiens, UniProt Q8TF20-2 1-923). In short, it runs like this: (§1)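 A tagged transcription factor, either full-length or its DNA-binding-domain fragment, was made in HEK293 lysate or cell-free extract, immobilised on beads and incubated with a randomized 40-base DNA library for 1 h at room temperature in HEPES/KCl low-stringency buffer containing Tween20. Washed beads were heat-eluted, and the bound DNA was PCR-amplified over successive cycles and Illumina-sequenced at ~3 million 60 bp reads per sample. The binding signal is the relative k-mer count in selected reads, where a higher value means tighter binding.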

For assay [2], the target named is ZNF721 DBD1 (Homo sapiens, UniProt Q8TF20-2 29-461). In short, it runs like this: as §1
Sequence of ZNF721 DBD1 (Q8TF20 17-449): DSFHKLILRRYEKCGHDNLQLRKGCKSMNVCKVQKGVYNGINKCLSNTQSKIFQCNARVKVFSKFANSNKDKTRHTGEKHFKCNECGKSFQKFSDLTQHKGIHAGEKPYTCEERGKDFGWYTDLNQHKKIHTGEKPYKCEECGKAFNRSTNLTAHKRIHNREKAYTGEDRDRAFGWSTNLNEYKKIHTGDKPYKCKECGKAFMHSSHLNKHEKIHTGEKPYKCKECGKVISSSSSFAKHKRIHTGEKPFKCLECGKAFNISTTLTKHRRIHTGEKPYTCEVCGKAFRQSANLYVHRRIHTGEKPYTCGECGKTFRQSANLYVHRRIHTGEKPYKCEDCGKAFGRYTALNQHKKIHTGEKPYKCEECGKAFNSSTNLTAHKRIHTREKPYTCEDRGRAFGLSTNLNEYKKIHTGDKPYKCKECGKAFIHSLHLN
For assay [3], the target named is ZNF721 DBD2 (Homo sapiens, UniProt Q8TF20-2 395-923). In short, it runs like this:
as §1

Sequence of ZNF721 DBD2 (Q8TF20 383-911): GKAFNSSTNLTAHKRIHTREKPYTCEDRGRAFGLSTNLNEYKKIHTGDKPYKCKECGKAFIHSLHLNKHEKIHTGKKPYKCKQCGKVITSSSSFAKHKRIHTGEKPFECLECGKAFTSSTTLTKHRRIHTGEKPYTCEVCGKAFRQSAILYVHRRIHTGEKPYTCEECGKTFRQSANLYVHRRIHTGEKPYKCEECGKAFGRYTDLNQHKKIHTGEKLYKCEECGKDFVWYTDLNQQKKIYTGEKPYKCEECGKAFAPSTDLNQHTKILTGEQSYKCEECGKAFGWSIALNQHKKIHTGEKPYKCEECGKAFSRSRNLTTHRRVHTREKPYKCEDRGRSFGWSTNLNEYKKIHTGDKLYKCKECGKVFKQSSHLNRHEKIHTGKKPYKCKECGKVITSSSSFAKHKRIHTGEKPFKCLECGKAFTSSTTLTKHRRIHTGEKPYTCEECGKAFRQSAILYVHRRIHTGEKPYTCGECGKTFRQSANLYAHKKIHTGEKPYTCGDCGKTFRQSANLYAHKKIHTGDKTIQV
Sequence of ZNF721 full-length (Q8TF20 other isoform, or with tags, fused parts or gaps): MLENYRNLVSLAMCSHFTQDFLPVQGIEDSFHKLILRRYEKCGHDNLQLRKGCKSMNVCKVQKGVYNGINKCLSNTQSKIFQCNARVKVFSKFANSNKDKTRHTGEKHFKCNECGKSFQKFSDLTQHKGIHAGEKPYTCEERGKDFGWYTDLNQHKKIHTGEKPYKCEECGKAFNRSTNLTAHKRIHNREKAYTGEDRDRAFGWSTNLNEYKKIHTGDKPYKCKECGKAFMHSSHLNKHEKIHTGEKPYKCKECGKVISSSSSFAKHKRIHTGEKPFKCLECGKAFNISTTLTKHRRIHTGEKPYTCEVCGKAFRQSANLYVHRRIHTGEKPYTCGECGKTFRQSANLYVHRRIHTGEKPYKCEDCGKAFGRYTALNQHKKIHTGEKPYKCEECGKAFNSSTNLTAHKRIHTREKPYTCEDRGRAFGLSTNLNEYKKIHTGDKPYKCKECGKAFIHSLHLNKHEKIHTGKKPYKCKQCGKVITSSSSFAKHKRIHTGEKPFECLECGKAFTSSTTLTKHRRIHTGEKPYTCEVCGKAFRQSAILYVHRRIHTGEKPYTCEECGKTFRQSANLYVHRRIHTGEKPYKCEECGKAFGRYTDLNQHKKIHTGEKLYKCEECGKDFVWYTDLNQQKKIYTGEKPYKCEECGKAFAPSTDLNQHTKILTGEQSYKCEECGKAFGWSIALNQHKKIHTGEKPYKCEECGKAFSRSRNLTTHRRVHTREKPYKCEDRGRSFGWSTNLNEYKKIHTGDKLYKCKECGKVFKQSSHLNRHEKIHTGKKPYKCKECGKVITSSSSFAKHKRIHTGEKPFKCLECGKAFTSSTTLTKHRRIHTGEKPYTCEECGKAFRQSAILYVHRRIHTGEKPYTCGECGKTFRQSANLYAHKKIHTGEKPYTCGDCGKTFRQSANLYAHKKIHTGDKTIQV

For CCCCCACACC, the binding signal is 0.231 relative 10-mer count in assay [1], 0.00821 relative 10-mer count in assay [2] and 0.00779 relative 10-mer count in assay [3].
CAAAAAAAAA: the results for the binding signal in assay [1], in assay [2] and in assay [3] were 0.226 relative 10-mer count, 0.0215 relative 10-mer count and 0.0886 relative 10-mer count, respectively.
For CCCCCTCGCC the same measures were 0.123 relative 10-mer count, 0.0061 relative 10-mer count and 0.00288 relative 10-mer count.
In the same order, the values of CAGCGTCTCC are 0.299 relative 10-mer count, 0.00174 relative 10-mer count and 0.722 relative 10-mer count.
For ACCACCCTCC, the binding signal is 0.124 relative 10-mer count in assay [1], 0.00523 relative 10-mer count in assay [2] and 0.00324 relative 10-mer count in assay [3].
In the same order, the values of CGACCCACCC are 0.126 relative 10-mer count, 0.00477 relative 10-mer count and 0.00324 relative 10-mer count.
For CCGACCACCC the same measures were 0.119 relative 10-mer count, 0.00495 relative 10-mer count and 0.00443 relative 10-mer count.
For CCCGCCCCCG the same measures were 0.13 relative 10-mer count, 0.00482 relative 10-mer count and 0.00144 relative 10-mer count.
CGCCCCACCA: the binding signal in assay [1] is 0.117 relative 10-mer count; in assay [2] it was 0.00362 relative 10-mer count; in assay [3] it was 0.00312 relative 10-mer count.
For CACCGCCCCA the same measures were 0.107 relative 10-mer count, 0.00404 relative 10-mer count and 0.0024 relative 10-mer count.
With ACCCCTCCCC, the figures for the binding signal in assay [1], in assay [2] and in assay [3] were 0.189 relative 10-mer count, 0.00688 relative 10-mer count and 0.00216 relative 10-mer count, respectively.
GCCCCCCACC: the binding signal turned out to be 0.171 relative 10-mer count in assay [1], 0.00693 relative 10-mer count in assay [2] and 0.00455 relative 10-mer count in assay [3].
For AAAAAGCAGC, the binding signal is 0.557 relative 10-mer count in assay [1], 0.00835 relative 10-mer count in assay [2] and 0.477 relative 10-mer count in assay [3].
For CAACCCCCAC the same measures were 0.108 relative 10-mer count, 0.00417 relative 10-mer count and 0.00216 relative 10-mer count.
For CCGCCGCCCC the same measures were 0.169 relative 10-mer count, 0.00546 relative 10-mer count and 0.00168 relative 10-mer count.
In the same order, the values of CCCGCGCCCC are 0.146 relative 10-mer count, 0.00505 relative 10-mer count and 0.0018 relative 10-mer count.
For CAGAAAAAAG, the results for the binding signal in assay [1], in assay [2] and in assay [3] were 0.147 relative 10-mer count, 0.0308 relative 10-mer count and 0.0475 relative 10-mer count, respectively.
Take GCCACCACCC: the binding signal in assay [1] turned out to be 0.106 relative 10-mer count; in assay [2], 0.00413 relative 10-mer count; in assay [3] it was 0.00204 relative 10-mer count.
In the same order, the values of CACCCTCCCC are 0.212 relative 10-mer count, 0.00945 relative 10-mer count and 0.00312 relative 10-mer count.
In the case of CGCCCCTCCC, the binding signal in assay [1] stood at 0.158 relative 10-mer count; in assay [2], 0.00605 relative 10-mer count; in assay [3] it was 0.00336 relative 10-mer count.
For CACCGCCCCC the same measures were 0.171 relative 10-mer count, 0.00803 relative 10-mer count and 0.003 relative 10-mer count.
Regarding CCAAAAAAAA, the binding signal in assay [1] is 0.211 relative 10-mer count; in assay [2], 0.0171 relative 10-mer count; in assay [3] it was 0.0966 relative 10-mer count.
For the sequence ACCCCACCAC, the results for the binding signal in assay [1], in assay [2] and in assay [3] were 0.199 relative 10-mer count, 0.00738 relative 10-mer count and 0.00407 relative 10-mer count, respectively.
In the same order, the values of GCATACCCTA are 0.202 relative 10-mer count, 0.0231 relative 10-mer count and 0.217 relative 10-mer count.
AAGCGTATCC: the binding signal was 0.108 relative 10-mer count in assay [1], 0.0756 relative 10-mer count in assay [2] and 0.00863 relative 10-mer count in assay [3].
For the sequence CCAACCACCC, the binding signal in assay [1] was determined as 0.175 relative 10-mer count; in assay [2], 0.00624 relative 10-mer count; in assay [3], 0.00312 relative 10-mer count.
For CCAGCCCACC the same measures were 0.12 relative 10-mer count, 0.00353 relative 10-mer count and 0.00336 relative 10-mer count.
Turning to GCCCCACCCC, the binding signal was determined as 0.216 relative 10-mer count in assay [1], 0.00775 relative 10-mer count in assay [2] and 0.00599 relative 10-mer count in assay [3].
In the same order, the values of AAAAAAGCTC are 0.21 relative 10-mer count, 0.0749 relative 10-mer count and 0.00515 relative 10-mer count.
For CCCCGCCCGC, the values for the binding signal in assay [1], in assay [2] and in assay [3] were 0.115 relative 10-mer count, 0.00417 relative 10-mer count and 0.0018 relative 10-mer count, respectively.
For CCCCCCTACC the same measures were 0.127 relative 10-mer count, 0.00569 relative 10-mer count and 0.0036 relative 10-mer count.
On to AGAAAGAAGC, for which the binding signal in assay [1] was determined as 0.136 relative 10-mer count; in assay [2], 0.0675 relative 10-mer count; in assay [3], 0.00216 relative 10-mer count.
For GCCCACCCCA the same measures were 0.142 relative 10-mer count, 0.00505 relative 10-mer count and 0.00971 relative 10-mer count.
In the same order, the values of CCCACCCCGA are 0.132 relative 10-mer count, 0.00404 relative 10-mer count and 0.00192 relative 10-mer count.
In the same order, the values of CCCCCCCACG are 0.116 relative 10-mer count, 0.00399 relative 10-mer count and 0.00443 relative 10-mer count.
Consider GGGGGCGGGA, for which the binding signal in assay [1] was 0.119 relative 10-mer count; in assay [2], 0.00537 relative 10-mer count; in assay [3] it was 0.00144 relative 10-mer count.
In the same order, the values of CCCCCCAGCC are 0.118 relative 10-mer count, 0.00505 relative 10-mer count and 0.00228 relative 10-mer count.
As for AAAAGCTGCA, the results for the binding signal in assay [1], in assay [2] and in assay [3] were 0.114 relative 10-mer count, 0.0533 relative 10-mer count and 0.00312 relative 10-mer count, respectively.
For CTCCCCACCA the same measures were 0.115 relative 10-mer count, 0.00596 relative 10-mer count and 0.00587 relative 10-mer count.
As to ACCCCAACCC, the binding signal came to 0.128 relative 10-mer count in assay [1], 0.00463 relative 10-mer count in assay [2] and 0.00348 relative 10-mer count in assay [3].
Take AAAAGCATAC: the binding signal in assay [1] is 0.149 relative 10-mer count; in assay [2], 0.0247 relative 10-mer count; in assay [3], 0.039 relative 10-mer count.
Turning to CCCACCCTCA, the binding signal was found to be 0.114 relative 10-mer count in assay [1], 0.00573 relative 10-mer count in assay [2] and 0.00971 relative 10-mer count in assay [3].
For the sequence CCGCCCCCCC, the binding signal came out at 0.197 relative 10-mer count in assay [1], 0.00775 relative 10-mer count in assay [2] and 0.00192 relative 10-mer count in assay [3].
In the same order, the values of CCCGTCCCCC are 0.187 relative 10-mer count, 0.00771 relative 10-mer count and 0.0018 relative 10-mer count.
In the same order, the values of AAAAAAGCAT are 0.343 relative 10-mer count, 0.0588 relative 10-mer count and 0.067 relative 10-mer count.
In the case of GAAGCGTACC, the results for the binding signal in assay [1], in assay [2] and in assay [3] were 0.104 relative 10-mer count, 0.0792 relative 10-mer count and 0.0018 relative 10-mer count, respectively.
Regarding ACCGCCCCCC, the values for the binding signal in assay [1], in assay [2] and in assay [3] were 0.135 relative 10-mer count, 0.00642 relative 10-mer count and 0.00132 relative 10-mer count, respectively.
With GGAGGGGGGA, the binding signal in assay [1] is 0.131 relative 10-mer count; in assay [2], 0.00601 relative 10-mer count; in assay [3] it was 0.00336 relative 10-mer count.
CCACCACCCA: the binding signal was found to be 0.222 relative 10-mer count in assay [1], 0.0105 relative 10-mer count in assay [2] and 0.00671 relative 10-mer count in assay [3].
Regarding GGTGGGTGGA, the binding signal was 0.13 relative 10-mer count in assay [1], 0.00615 relative 10-mer count in assay [2] and 0.00611 relative 10-mer count in assay [3].
For CCCCCTCACC the same measures were 0.149 relative 10-mer count, 0.00624 relative 10-mer count and 0.00372 relative 10-mer count.
For ATGGGGTGGG the same measures were 0.125 relative 10-mer count, 0.00477 relative 10-mer count and 0.00551 relative 10-mer count.
In the same order, the values of CGCTTCATAC are 0.265 relative 10-mer count, 0.363 relative 10-mer count and 0.0012 relative 10-mer count.
Regarding ACCCCACCTC, the binding signal is 0.104 relative 10-mer count in assay [1], 0.00527 relative 10-mer count in assay [2] and 0.0024 relative 10-mer count in assay [3].
In the same order, the values of ACCCCCACAC are 0.108 relative 10-mer count, 0.00312 relative 10-mer count and 0.00527 relative 10-mer count.
In the same order, the values of CTCCCCGCCC are 0.131 relative 10-mer count, 0.00583 relative 10-mer count and 0.00372 relative 10-mer count.
For GCCCCAACCC the same measures were 0.105 relative 10-mer count, 0.00376 relative 10-mer count and 0.00168 relative 10-mer count.
With CCACCCACAC, the binding signal worked out at 0.152 relative 10-mer count in assay [1], 0.00734 relative 10-mer count in assay [2] and 0.00635 relative 10-mer count in assay [3].
Turning to AAAAAGCTCA, the figures for the binding signal in assay [1], in assay [2] and in assay [3] were 0.112 relative 10-mer count, 0.0408 relative 10-mer count and 0.00407 relative 10-mer count, respectively.
Take CCACCCTCCC: the binding signal turned out to be 0.246 relative 10-mer count in assay [1], 0.0111 relative 10-mer count in assay [2] and 0.00467 relative 10-mer count in assay [3].
